Source: the supplement of paper PMC7411054

Legend:
Conditions in all cases: treatment time: 24 h
A549-ACTB-RAB5A [1] = assay: lowest phenotypically active concentration; higher = less potent
In short: (§1)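 Each of fifteen gene-edited A549, HepG2 and WPMY1 reporter lines, marked with BFP for segmentation and GFP and RFP/FusionRed, was treated in four wells at 0.3, 1, 3 or 9 µM for 24 h prior to live imaging. Normalisation of per-well live-cell features used solvent control wells. Deviation needed ≥3 of 4 wells beyond the 95th percentile of control Euclidean distances, and reproducibility needed a median replicate Pearson correlation above the 95th percentile of non-replicates. Both were required for phenotypic activity.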

A549-CANX-COX4 [2] = assay: as above
In short: as §1

A549-GM130-SQSTM1 [3] = assay: as above
In short: as §1

A549-TP53BP1-CLTA [4] = assay: as above
In short: as §1

A549-TUBA1B-RELA [5] = assay: as above
In short: as §1

A549-ACTB-RAB5A [6] = assay: phenotypically active (imaging signature differs from DMSO and reproducible) at any of 0.3-9 uM (binary (1 = active, 0 = inactive)); higher = active
In short: as §1

A549-CANX-COX4 [7] = assay: as above
In short: as §1

A549-GM130-SQSTM1 [8] = assay: as above
In short: as §1

A549-TP53BP1-CLTA [9] = assay: as above
In short: as §1

A549-TUBA1B-RELA [10] = assay: as above
In short: as §1

HepG2-ACTB-RAB5A = assay: as above
In short: as §1

HepG2-CANX-COX4 = assay: as above
In short: as §1

HepG2-GM130-SQSTM1 = assay: as above
In short: as §1

HepG2-TP53BP1-CLTA = assay: as above
In short: as §1

HepG2-TUBA1B-RELA = assay: as above
In short: as §1

WPMY1-ACTB-RAB5A = assay: as above
In short: as §1

WPMY1-CANX-COX4 = assay: as above
In short: as §1

WPMY1-GM130-SQSTM1 = assay: as above
In short: as §1

WPMY1-TP53BP1-CLTA = assay: as above
In short: as §1

WPMY1-TUBA1B-RELA = assay: as above
In short: as §1

CC(C)(C)c1cc(NC(=O)Nc2ccc(-c3cn4c(n3)sc3cc(OCCN5CCOCC5)ccc34)cc2)no1 [quizartinib]
3 µM: lowest phenotypically active concentration (A549-ACTB-RAB5A [1]) | lowest phenotypically active concentration (A549-CANX-COX4 [2]) | lowest phenotypically active concentration (A549-TP53BP1-CLTA [4]) | lowest phenotypically active concentration (A549-TUBA1B-RELA [5])
active: phenotypically active (A549-ACTB-RAB5A [6]) 1 | phenotypically active (A549-CANX-COX4 [7]) 1 | phenotypically active (A549-GM130-SQSTM1 [8]) 1 | phenotypically active (A549-TP53BP1-CLTA [9]) 1 | phenotypically active (A549-TUBA1B-RELA [10]) 1 | phenotypically active (HepG2-ACTB-RAB5A) 1 | phenotypically active (HepG2-GM130-SQSTM1) 1 | phenotypically active (HepG2-TUBA1B-RELA) 1 | phenotypically active (WPMY1-ACTB-RAB5A) 1 | phenotypically active (WPMY1-CANX-COX4) 1 | phenotypically active (WPMY1-GM130-SQSTM1) 1 | phenotypically active (WPMY1-TP53BP1-CLTA) 1 | phenotypically active (WPMY1-TUBA1B-RELA) 1
inactive: phenotypically active (HepG2-CANX-COX4) 0 | phenotypically active (HepG2-TP53BP1-CLTA) 0
1 µM: lowest phenotypically active concentration (A549-GM130-SQSTM1 [3])

Cn1cnc2c(F)c(Nc3ccc(Br)cc3Cl)c(C(=O)NOCCO)cc21 [selumetinib]
inactive: phenotypically active (WPMY1-CANX-COX4) 0 | phenotypically active (WPMY1-TUBA1B-RELA) 0
≤ 0.3 µM: lowest phenotypically active concentration (A549-ACTB-RAB5A [1]) | lowest phenotypically active concentration (A549-GM130-SQSTM1 [3]) | lowest phenotypically active concentration (A549-TP53BP1-CLTA [4]) | lowest phenotypically active concentration (A549-TUBA1B-RELA [5])
active: phenotypically active (A549-ACTB-RAB5A [6]) 1 | phenotypically active (A549-CANX-COX4 [7]) 1 | phenotypically active (A549-GM130-SQSTM1 [8]) 1 | phenotypically active (A549-TP53BP1-CLTA [9]) 1 | phenotypically active (A549-TUBA1B-RELA [10]) 1 | phenotypically active (HepG2-ACTB-RAB5A) 1 | phenotypically active (HepG2-CANX-COX4) 1 | phenotypically active (HepG2-GM130-SQSTM1) 1 | phenotypically active (HepG2-TP53BP1-CLTA) 1 | phenotypically active (HepG2-TUBA1B-RELA) 1 | phenotypically active (WPMY1-ACTB-RAB5A) 1 | phenotypically active (WPMY1-GM130-SQSTM1) 1 | phenotypically active (WPMY1-TP53BP1-CLTA) 1
1 µM: lowest phenotypically active concentration (A549-CANX-COX4 [2])

Cc1ccc(Nc2nccc(N(C)c3ccc4c(C)n(C)nc4c3)n2)cc1S(N)(=O)=O [pazopanib]
inactive: phenotypically active (HepG2-ACTB-RAB5A) 0 | phenotypically active (HepG2-TUBA1B-RELA) 0 | phenotypically active (WPMY1-GM130-SQSTM1) 0 | phenotypically active (WPMY1-TP53BP1-CLTA) 0
active: phenotypically active (A549-ACTB-RAB5A [6]) 1 | phenotypically active (A549-CANX-COX4 [7]) 1 | phenotypically active (A549-GM130-SQSTM1 [8]) 1 | phenotypically active (A549-TP53BP1-CLTA [9]) 1 | phenotypically active (A549-TUBA1B-RELA [10]) 1 | phenotypically active (HepG2-CANX-COX4) 1 | phenotypically active (HepG2-GM130-SQSTM1) 1 | phenotypically active (HepG2-TP53BP1-CLTA) 1 | phenotypically active (WPMY1-ACTB-RAB5A) 1 | phenotypically active (WPMY1-CANX-COX4) 1 | phenotypically active (WPMY1-TUBA1B-RELA) 1
1 µM: lowest phenotypically active concentration (A549-ACTB-RAB5A [1]) | lowest phenotypically active concentration (A549-TP53BP1-CLTA [4])
3 µM: lowest phenotypically active concentration (A549-CANX-COX4 [2]) | lowest phenotypically active concentration (A549-GM130-SQSTM1 [3]) | lowest phenotypically active concentration (A549-TUBA1B-RELA [5])

O=C1c2ccccc2-c2nc3nonc3nc21
inactive: phenotypically active (WPMY1-GM130-SQSTM1) 0 | phenotypically active (WPMY1-TP53BP1-CLTA) 0
1 µM: lowest phenotypically active concentration (A549-CANX-COX4 [2])
active: phenotypically active (A549-ACTB-RAB5A [6]) 1 | phenotypically active (A549-CANX-COX4 [7]) 1 | phenotypically active (A549-GM130-SQSTM1 [8]) 1 | phenotypically active (A549-TP53BP1-CLTA [9]) 1 | phenotypically active (A549-TUBA1B-RELA [10]) 1 | phenotypically active (HepG2-ACTB-RAB5A) 1 | phenotypically active (HepG2-CANX-COX4) 1 | phenotypically active (HepG2-GM130-SQSTM1) 1 | phenotypically active (HepG2-TP53BP1-CLTA) 1 | phenotypically active (HepG2-TUBA1B-RELA) 1 | phenotypically active (WPMY1-ACTB-RAB5A) 1 | phenotypically active (WPMY1-CANX-COX4) 1 | phenotypically active (WPMY1-TUBA1B-RELA) 1
3 µM: lowest phenotypically active concentration (A549-ACTB-RAB5A [1]) | lowest phenotypically active concentration (A549-GM130-SQSTM1 [3]) | lowest phenotypically active concentration (A549-TP53BP1-CLTA [4]) | lowest phenotypically active concentration (A549-TUBA1B-RELA [5])

COc1ccc2[nH]c(C(=O)c3ccccc3)cc2c1
≤ 0.3 µM: lowest phenotypically active concentration (A549-ACTB-RAB5A [1]) | lowest phenotypically active concentration (A549-CANX-COX4 [2]) | lowest phenotypically active concentration (A549-GM130-SQSTM1 [3]) | lowest phenotypically active concentration (A549-TP53BP1-CLTA [4]) | lowest phenotypically active concentration (A549-TUBA1B-RELA [5])
active: phenotypically active (A549-ACTB-RAB5A [6]) 1 | phenotypically active (A549-CANX-COX4 [7]) 1 | phenotypically active (A549-GM130-SQSTM1 [8]) 1 | phenotypically active (A549-TP53BP1-CLTA [9]) 1 | phenotypically active (A549-TUBA1B-RELA [10]) 1 | phenotypically active (HepG2-ACTB-RAB5A) 1 | phenotypically active (HepG2-CANX-COX4) 1 | phenotypically active (HepG2-GM130-SQSTM1) 1 | phenotypically active (HepG2-TP53BP1-CLTA) 1 | phenotypically active (HepG2-TUBA1B-RELA) 1 | phenotypically active (WPMY1-ACTB-RAB5A) 1 | phenotypically active (WPMY1-CANX-COX4) 1 | phenotypically active (WPMY1-GM130-SQSTM1) 1 | phenotypically active (WPMY1-TP53BP1-CLTA) 1 | phenotypically active (WPMY1-TUBA1B-RELA) 1

N=C(N)c1ccc(OCCCCCOc2ccc(C(=N)N)cc2)cc1 [pentamidine]
3 µM: lowest phenotypically active concentration (A549-TP53BP1-CLTA [4])
inactive: phenotypically active (HepG2-GM130-SQSTM1) 0 | phenotypically active (WPMY1-ACTB-RAB5A) 0 | phenotypically active (WPMY1-CANX-COX4) 0 | phenotypically active (WPMY1-TP53BP1-CLTA) 0 | phenotypically active (WPMY1-TUBA1B-RELA) 0
≤ 0.3 µM: lowest phenotypically active concentration (A549-CANX-COX4 [2])
active: phenotypically active (A549-ACTB-RAB5A [6]) 1 | phenotypically active (A549-CANX-COX4 [7]) 1 | phenotypically active (A549-GM130-SQSTM1 [8]) 1 | phenotypically active (A549-TP53BP1-CLTA [9]) 1 | phenotypically active (A549-TUBA1B-RELA [10]) 1 | phenotypically active (HepG2-ACTB-RAB5A) 1 | phenotypically active (HepG2-CANX-COX4) 1 | phenotypically active (HepG2-TP53BP1-CLTA) 1 | phenotypically active (HepG2-TUBA1B-RELA) 1 | phenotypically active (WPMY1-GM130-SQSTM1) 1
1 µM: lowest phenotypically active concentration (A549-ACTB-RAB5A [1]) | lowest phenotypically active concentration (A549-GM130-SQSTM1 [3]) | lowest phenotypically active concentration (A549-TUBA1B-RELA [5])
